Only a selection was taken, and hits are over-represented in it overall.
GALK inhibitor: inhibitors of human galactokinase. P51570. Purified GALK, Kinase-Glo residual ATP luminescence. Potency, µM (titrated, usually from 57.5 µM), for inactives: at the highest dose activity change, negative = inhibition, actives largely listed as inhibitors. 0.007% of 270,000 active. AID 1868; further: potency means the concentration at half of the fitted maximal effect
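Human GALK (5 nM) with 35 uM ATP and 100 uM galactose in 20 mM HEPES pH 8.0, 5 mM MgCl2, 60 mM NaCl, 1 mM DTT, 0.01% BSA. After 1 h at room temperature, leftover ATP was read by Kinase-Glo Plus luminescence.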
Six1-Eya2 blk: blocks human Six1 binding to Eya2. Q15475+O00167. AlphaScreen GST-Six1/His-Eya2 binding, biochemical; hits give low values. AID 651725. 0.56% of 360,000 active. activity change, % (no concentration beside the values); in the data active means activity change below about -65%; inconclusive means mostly about -30% to -63%
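Homogeneous AlphaScreen proximity assay pairing GST-Six1 with His-tagged Eya2 (added as 5X mix: 250 nM and 500 nM) in 50 mM Tris pH 8.0, 300 mM NaCl, 1 mM TCEP. Glutathione donor and nickel acceptor beads; 1 h, 37 °C, dark.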
Eya2 inh: inhibitors of human Eya2 phosphatase activity | AID 488837 | 0.006% of 330,000 active | recombinant Eya2, OMFP fluorescence dephosphorylation (OMFP is methylfluorescein phosphate) | O00167 | Potency, µM (doses to about 76.9 µM), without a hit: top-dose activity, negative = inhibition, most hits filed as inhibitors; further: potency means the concentration at half of the fitted maximal effect
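Eya2 (0.2 uM) preincubated 10 min at ambient with compound, then OMFP substrate added at 50 uM; 10 min reaction in 50 mM HEPES pH 7.5, 50 mM NaCl, 5 uM MgCl2, 0.05% BSA, 1 mM DTT. Fluorescence read at Ex 485/Em 525 nm.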
JMJD2E inh: blocks human JMJD2E demethylase activity; B2RXH2; JMJD2E catalytic domain, FDH-coupled NADH fluorescence (FDH is formaldehyde dehydrogenase); Potency, µM (titrated, usually from 57.1 µM), inactives show at the top dose activity change, negative = inhibition, actives largely listed as inhibitors; 1.6% of 230,000 active; active means well fitted inhibition curve with a large enough effect, not every such curve was filed as active; inconclusive means small, poorly fitted or top-dose-only effect, or another doubt; inactive means no such curve, though single readings can be large or run the other way;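 further: potency means the concentration at half of the fitted maximal effect; 0% = wells with enzyme and -100% = buffer wells without enzyme; nearly all actives have a fitted effect of over 50% in size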
Target sequence (B2RXH2 1-337 limits assumed): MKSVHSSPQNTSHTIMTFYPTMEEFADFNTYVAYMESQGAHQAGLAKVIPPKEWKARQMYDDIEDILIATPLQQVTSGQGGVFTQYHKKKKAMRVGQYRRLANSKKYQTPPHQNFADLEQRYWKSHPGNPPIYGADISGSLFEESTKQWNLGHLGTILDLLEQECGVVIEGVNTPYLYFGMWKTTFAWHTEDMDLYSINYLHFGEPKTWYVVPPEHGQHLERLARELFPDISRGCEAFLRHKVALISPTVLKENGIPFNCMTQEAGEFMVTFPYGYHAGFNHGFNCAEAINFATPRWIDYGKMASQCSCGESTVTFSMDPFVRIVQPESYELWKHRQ
Apoferritin bind: candidate novel general anesthetic via apoferritin binding; AID 485281; P02791; 0.074% of 350,000 active; Potency, µM (top dose mostly 77.5 µM), without a hit: at the highest dose activity change, negative = displacement, actives largely listed as inhibitors; apoferritin/1-aminoanthracene competitive binding, fluorescence; further: potency means the concentration at half of the fitted maximal effect; nearly all actives have a fitted effect of over 20% in size
Target sequence (P02791 2-175 limits assumed): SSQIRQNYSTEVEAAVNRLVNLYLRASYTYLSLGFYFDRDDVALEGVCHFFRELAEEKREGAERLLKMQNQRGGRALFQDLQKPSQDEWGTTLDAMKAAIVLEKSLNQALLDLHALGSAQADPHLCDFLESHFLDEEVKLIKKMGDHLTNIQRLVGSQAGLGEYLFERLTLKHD
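Concentration-response curves derived by four-parameter Hill fitting of normalized fluorescence, where compounds displaced 1-AMA from 10 uM horse apoferritin following a brief 10 min room-temperature incubation; propofol titration acted as positive control.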
CtBP-E1A blk: blocks the CtBP interaction with E1A; activity change, % (no concentration beside the values); AlphaScreen GST-E1A/His-CtBP binding, 1536-well; hits give low values; 0.49% of 340,000 active; in the data active means activity change below about -65%; inconclusive means mostly about -30% to -63%
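GST-E1A and His-tagged CtBP (125 nM each as 5X stock) were preincubated with pin-transferred compound for 2 h at 37 °C in the dark, then glutathione donor and nickel acceptor beads were added for 1 h before AlphaScreen reading.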
The depositor's hits bear a star; [ ] = another dose, or the depositor's remark. Unless noted, the call rests on the fitted dose curve; in most records, active means well fitted curve in the direction sought with a large enough effect; inconclusive means small, poorly fitted or top-dose-only effect, or another doubt; inactive means no such curve, though single readings can be large; an effect the other way counts as inactive or inconclusive. Unless noted, on the % scale 0 is the no-effect control and ±100 the full control effect.

`COC(=O)c1c(N)n(-c2ccc(NC(C)=O)cc2)c2nc3ccccc3nc12` gave GALK inhibitor 1%, Six1-Eya2 blk -26, Eya2 inh -5%, JMJD2E inh inconclusive, Apoferritin bind 232% and CtBP-E1A blk -16.
`COc1ccc(/C=C/C(=O)c2ccc(O)cc2)cc1CN1CCOCC1` gave GALK inhibitor 0%, Six1-Eya2 blk inconclusive, Eya2 inh -2%, JMJD2E inh inconclusive, Apoferritin bind 4% and CtBP-E1A blk -86*.
`Cc1nn(C)c2c1c(-c1ccccc1)cc(=O)n2C(C)C(=O)NCCc1ccc(Cl)cc1` (stereo not given) gave Apoferritin bind 0%.
For CC(=O)OCC1OC(c2ccc(C(C)=O)cc2)C=CC1OC(C)=O (stereo not given) the results were Apoferritin bind 2%[15.3 µM].
C=CCc1cccc(/C=N/NC(=O)C(C)Nc2cccc(C)c2)c1O (stereo not given) was read as GALK inhibitor -1%, Six1-Eya2 blk -23, Eya2 inh -5%, JMJD2E inh 20µM*, Apoferritin bind inconclusive and CtBP-E1A blk -16.
`CCc1nnc(NS(=O)(=O)c2ccc(NCc3cc(Br)ccc3O)cc2)s1` gave GALK inhibitor 0%, Six1-Eya2 blk -18, Eya2 inh -1%, Apoferritin bind -4% and CtBP-E1A blk -30.
`CCOc1ccc(C(Nc2cccnc2)c2cc(Cl)c3cccnc3c2O)cc1` (stereo not given) gave GALK inhibitor 8%, Six1-Eya2 blk inconclusive, Eya2 inh 10%, JMJD2E inh -18%, Apoferritin bind -11% and CtBP-E1A blk -68*.
`Nc1sc2c(c1C(=O)NC1CCS(=O)(=O)C1)CCCC2` (stereo not given) gave GALK inhibitor -2%, Six1-Eya2 blk -1, Eya2 inh -1%, JMJD2E inh 28µM*, Apoferritin bind -1% and CtBP-E1A blk 1.
Screening Nc1nc(-c2ccccn2)nc(N)c1Cc1ccccc1F returned GALK inhibitor 1%, Six1-Eya2 blk -74*, Eya2 inh 17%, JMJD2E inh 7%, Apoferritin bind -3% and CtBP-E1A blk -90*.
`COc1ccc(N2CSC3=C(C#N)C(c4cccc(OC)c4OC)CC(=O)N3C2)cc1` (stereo not given) gave GALK inhibitor 0%, Six1-Eya2 blk -12, Eya2 inh 0%, JMJD2E inh inconclusive, Apoferritin bind inconclusive and CtBP-E1A blk 0.
`CCCCC#Cc1nc(NC)c2ncn([C@@H]3O[C@H](CO)[C@@H](O)[C@H]3O)c2n1` gave Eya2 inh -2%.
